# Measurements taken from PubChem BioAssay (NCATS).
# Inconclusive results are not listed. Calls of active or inactive are those of the source. The call rests on the fitted dose curve; in most records, active means well fitted cell-killing curve with a large enough effect; inconclusive means small, poorly fitted or top-dose-only effect, or effect the other way; inactive means no such curve, though single readings can be large or run the other way.
# Experiments:
# [1] = Quantitative High-Throughput drug screen in 47 multiple myeloma cell lines against the NCATS MIPE library collection: Delta47_JCRB cell viability assay (AID 1918925; further: nearly all actives have a fitted effect of over 45% in size)
# Procedure, shortened: (§1)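 Myeloma cell lines, 500 cells per well, exposed to MIPE 4.0 library compounds for 48 h at 37C, 5% CO2. Viability from ATP by CellTiter-Glo luminescence; normalised to DMSO (100%) and media-only (0%) wells.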
# [2] = Quantitative High-Throughput drug screen in 47 multiple myeloma cell lines against the NCATS MIPE library collection: AMO1_DSMZ cell viability assay (AID 1918927; further: nearly all actives have a fitted effect of over 30% in size)
# Procedure, shortened: as §1
# [3] = Quantitative High-Throughput drug screen in 47 multiple myeloma cell lines against the NCATS MIPE library collection: ARP1_JJKsccF8 cell viability assay (AID 1918928; further: nearly all actives have a fitted effect of over 40% in size)
# Procedure, shortened: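 ATP readout (CellTiter-Glo), 48 h drug incubation, 37 °C/5% CO2, 500 cells per well; normalisation to DMSO (100%) and media-only (0%) controls.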
# [4] = Quantitative High-Throughput drug screen in 47 multiple myeloma cell lines against the NCATS MIPE library collection: ARD_JJKsccE7 cell viability assay (AID 1918929)
# Procedure, shortened: as §1
# [5] = Quantitative High-Throughput drug screen in 47 multiple myeloma cell lines against the NCATS MIPE library collection: Karpas620_DSMZ cell viability assay (AID 1918959); further: nearly all actives have a fitted effect of over 30% in size
# Procedure, shortened: as §1
# [6] = Quantitative High-Throughput drug screen in 47 multiple myeloma cell lines against the NCATS MIPE library collection: EJM_DSMZ cell viability assay (AID 1918926; further: nearly all actives have a fitted effect of over 30% in size)
# Procedure, shortened: as §1
# Potency means the concentration at half of the fitted maximal effect.
smiles,measurement,setting,value
COc1ccc(CCN(C)CCCOc2ccc(S(=O)(=O)c3[nH]c4ccccc4c3C(C)C)cc2)cc1OC,Potency,[1],20.9 µM (active)
same,Potency,[2],inactive
same,Potency,[3],inactive
same,Potency,[4],inactive
same,Potency,[5],inactive
C=CC[N+]1([C@H]2C[C@H]3[C@@H]4CC[C@H]5C[C@H](O)[C@@H](N6CCOCC6)C[C@]5(C)[C@@H]4CC[C@]3(C)[C@H]2OC(C)=O)CCCC1,Potency,[1],inactive
same,Potency,[4],inactive
same,Potency,[5],inactive
CCC=CC[C@H]1C(=O)CC[C@@H]1CC(=O)OC,Potency,[6],inactive
same,Potency,[2],inactive
same,Potency,[3],inactive
same,Potency,[4],inactive
same,Potency,[5],inactive
O=[N+]([O-])c1ccc(Nc2ccccc2-c2ccccc2)c2nonc12,Potency,[3],inactive
same,Potency,[5],20.9 µM (active)
CC1CNc2c(cccc2S(=O)(=O)N[C@@H](CCCN=C(N)N)C(=O)N2CC[C@@H](C)C[C@@H]2C(=O)O)C1 (stereo partly specified),Potency,[6],inactive
same,Potency,[4],inactive
same,Potency,[5],23.5 µM (active)
CC1C(=O)OC2C(O)C34C5CC(C(C)(C)C)C36C(OC(=O)C6O)OC4(C(=O)O5)C12O (stereo unspecified),Potency,[6],inactive
same,Potency,[4],inactive
same,Potency,[5],inactive
CN(C)CC[C@H](CSc1ccccc1)Nc1ccc(S(=O)(=O)NC(=O)c2ccc(N3CCN(Cc4ccccc4-c4ccc(Cl)cc4)CC3)cc2)cc1[N+](=O)[O-],Potency,[6],5.9 µM (active)
same,Potency,[3],13.2 µM (active)
same,Potency,[4],8.33 µM (active)
same,Potency,[5],0.0662 µM (active)
Cc1cc2nc3c(=O)[nH]c(=O)nc-3n(CC(O)C(O)C(O)CO)c2cc1C (stereo unspecified),Potency,[6],1.18 µM (active)
same,Potency,[3],4.69 µM (active)
COc1cc2c(cc1OC)[C@@H]1Cc3ccc(OC)c(OC)c3CN1CC2,Potency,[2],inactive
same,Potency,[3],13.2 µM (active)
same,Potency,[4],inactive
same,Potency,[5],inactive
COc1ccc2ccc(=O)oc2c1CC=C(C)C,Potency,[6],1.48 µM (active)
same,Potency,[2],13.2 µM (active)
same,Potency,[3],8.33 µM (active)
same,Potency,[5],16.6 µM (active)
Nc1nc(Cl)nc2c1ncn2[C@@H]1O[C@H](CO)[C@@H](O)[C@H]1F,Potency,[2],0.0418 µM (active)
same,Potency,[3],2.35 µM (active)
same,Potency,[4],0.418 µM (active)
same,Potency,[5],0.469 µM (active)
COc1c(C)c2c(c(O)c1CC=C(C)CCC(=O)O)C(=O)OC2,Potency,[2],0.935 µM (active)
same,Potency,[3],6.62 µM (active)
same,Potency,[5],inactive
Cc1cc(OCCCS(C)(=O)=O)cc(C)c1-c1cccc(COc2ccc3c(c2)OC[C@H]3CC(=O)O)c1,Potency,[6],inactive
same,Potency,[4],inactive
same,Potency,[5],5.9 µM (active)
C#C[C@]1(O)CC[C@H]2[C@H]3CCc4cc(OC)ccc4[C@H]3CC[C@@]21C,Potency,[2],26.4 µM (active)
same,Potency,[3],inactive
same,Potency,[4],23.5 µM (active)
CCOC(=O)N1c2ccc(C(F)(F)F)cc2[C@@H](N(Cc2cc(C(F)(F)F)cc(C(F)(F)F)c2)C(=O)OC)C[C@H]1CC,Potency,[2],inactive
same,Potency,[3],4.69 µM (active)
same,Potency,[4],inactive
same,Potency,[5],inactive
Cc1ccc(C(=O)N(CCCN)[C@@H](c2nc3cc(Cl)ccc3c(=O)n2Cc2ccccc2)C(C)C)cc1,Potency,[3],inactive
Cc1ccc(C(=O)N(CCCN)[C@@H](c2oc3cc(Cl)ccc3c(=O)c2Cc2ccccc2)C(C)C)cc1,Potency,[2],0.001 µM (active)
same,Potency,[3],inactive
same,Potency,[4],0.001 µM (active)
CCOC(=O)c1c(CSc2ccccc2)n(C)c2cc(Br)c(O)c(CN(C)C)c12,Potency,[2],26.4 µM (active)
CN(C)CCOc1ccc(C(=C(CCCl)c2ccccc2)c2ccccc2)cc1,Potency,[2],inactive
same,Potency,[3],inactive
same,Potency,[4],inactive
COc1cc([C@@H]2c3cc4c(cc3[C@@H](O[C@@H]3O[C@@H]5CO[C@@H](C)O[C@@H]5[C@H](O)[C@@H]3O)[C@H]3COC(=O)[C@H]23)OCO4)cc(OC)c1O,Potency,[4],inactive
CN1N=C(N)c2cn([C@@H]3O[C@H](COP(=O)(O)O)[C@@H](O)[C@@H]3O)c3ncnc1c23,Potency,[2],0.0935 µM (active)
same,Potency,[3],0.469 µM (active)
same,Potency,[5],0.0833 µM (active)
Cc1ccc(NC(=O)c2cccc(N(C)C)c2)cc1NC(=O)c1ccc(O)cc1,Potency,[2],0.235 µM (active)
same,Potency,[5],5.9 µM (active)
CC[C@@H]([C@H](C)O)n1ncn(-c2ccc(N3CCN(c4ccc(OCC5CO[C@@](Cn6cncn6)(c6ccc(F)cc6F)C5)cc4)CC3)cc2)c1=O (stereo partly specified),Potency,[2],7.43 µM (active)
same,Potency,[5],5.9 µM (active)
COc1ccc2cc1Oc1ccc(cc1)C[C@H]1c3cc(c(OC)cc3CCN1C)Oc1c(OC)c(OC)cc3c1[C@H](C2)N(C)CC3,Potency,[2],7.43 µM (active)
same,Potency,[4],6.62 µM (active)
same,Potency,[5],5.26 µM (active)
